Source: the antibiotic and cytotoxicity screens of Wong et al. (2023)
In all, about 39,000 compounds went through this assay and about 1,500 (3.8%) were called active. The list comes from a sample in which actives are over-represented; it also holds similar structures and randomly drawn compounds.

The compounds below were run on HSkMC (human skeletal muscle cells) (assay: cytotoxicity call (relative viability < 0.9)). Details: 10 µM.
With `O=C1CC2OCC=C3CN4CCC56c7ccccc7N1C5C2C3CC46.O=S(=O)(O)O` (stereo unspecified) the cytotoxicity call was “inactive”.
With `Cc1n[nH]c(=O)nc1N1CCN(C)CC1` the cytotoxicity call was “inactive”.
For `O=[As]O[As]=O` (stereo unspecified), the cytotoxicity call was “inactive”.
In the case of `COC(=O)C[C@H]1CC[C@@H]2NC[C@H](O)COC[C@H]2O1`, the cytotoxicity call is reported as “inactive”.
In the case of `COc1ccc(CCN)cc1O`, the cytotoxicity call is reported as “inactive”.
`NC[C@H]1CCCc2ccc(Cl)cc21` was tested, and the cytotoxicity call was “inactive”.
In the case of `Nc1ccccc1-c1ccccc1`, the cytotoxicity call is reported as “inactive”.
For `CI.O=C(COc1ccc(Cl)cc1Cl)OC[C@H]1CCCN2CCCC[C@@H]12`, the cytotoxicity call was “inactive”.
For `CC(=O)Nc1ccc(Cl)cc1C`, the cytotoxicity call was “inactive”.
With `CCCCCC1C(=O)OC(C)C(NC(=O)c2cccc(NC=O)c2O)C(=O)OC(C)C1OC(=O)CC(C)C` (stereo unspecified) [ANTIMYCIN A (A1 shown) ] the cytotoxicity call was “inactive”.
With `O=C(O)C=CC(=O)O.c1ccc2nc(N3CCNCC3)ccc2c1` the cytotoxicity call was “inactive”.
For `CC1CCC2(NC1)OC1CC3C4CC=C5CC(O)CCC5(C)C4CCC3(C)C1C2C` (stereo unspecified), the cytotoxicity call was “inactive”.
For `N#CN1CCCC1`, the cytotoxicity call was “inactive”.
In the case of `COC1=CC(=O)OC(C=Cc2ccccc2)C1` (stereo unspecified), the cytotoxicity call is reported as “inactive”.
With `CCC(=O)CCCCC[C@@H]1NC(=O)[C@H]2CCCCN2C(=O)[C@H]([C@H](C)CC)NC(=O)[C@H](Cc2cn(OC)c3ccccc23)NC1=O` the cytotoxicity call was “active”.
`C[C@]12C(=O)OC(=O)[C@]1(C)[C@H]1CC[C@H]2O1` was tested, and the cytotoxicity call was “active”.
In the case of `O=C(c1ccno1)N1C[C@@H]2CCN[C@@H]2C1`, the cytotoxicity call is reported as “inactive”.
With `CCN(Cc1ccc(Cl)nc1)C(=C[N+](=O)[O-])NC` the cytotoxicity call was “inactive”.
For `Cn1cc([C@@H](O)c2ccccc2)[n+](C)c1`, the cytotoxicity call was “inactive”.
For `C[C@@]12C(=O)OC(=O)[C@]1(C)[C@H]1CC[C@@H]2O1`, the cytotoxicity call was “active”.
In the case of `CO[C@H]1[C@@H](O)C[C@@H](O[C@H]2[C@@H](O)C[C@@H](O[C@H]3[C@@H](O)C[C@@H](O[C@H]4CC[C@@]5(C)[C@@H](CC[C@H]6[C@@H]5C[C@@H](O)[C@@]5(C)[C@H](C7=CC(=O)OC7)CC[C@@]65O)C4)O[C@@H]3C)O[C@@H]2C)O[C@@H]1C`, the cytotoxicity call is reported as “active”.
For `CN1[C@@H](CO)[C@@H]2c3ccccc3NC[C@@H]21`, the cytotoxicity call was “inactive”.
With `CN(C)c1ccc(CCN)cc1` the cytotoxicity call was “inactive”.
`O=C1CO[C@H]2CNC[C@@H]2N1CC1CCCC1` was tested, and the cytotoxicity call was “inactive”.
`COc1ccc(O)c(C(C)(C)C)c1` was tested, and the cytotoxicity call was “inactive”.
With `C[C@@H]1O[C@@H](O[C@H]2CC[C@]3(C=O)[C@H]4CC[C@]5(C)[C@@H](C6=CC(=O)OC6)CC[C@]5(O)[C@@H]4CC[C@]3(O)C2)[C@H](O)[C@H](O)[C@H]1O` the cytotoxicity call was “active”.
In the case of `Cc1ccc2[nH]cc(C[C@@H](C)N)c2c1`, the cytotoxicity call is reported as “inactive”.
In the case of `C=CCN1C(=O)NC(=O)/C(=C/c2ccco2)C1=O`, the cytotoxicity call is reported as “active”.
For `Cn1ccnc1CN1CCC[C@]2(CCNC2=O)C1`, the cytotoxicity call was “inactive”.
In the case of `OCC1CCCN2CCCCC12` (stereo unspecified), the cytotoxicity call is reported as “inactive”.
With `CC(C)C[C@@H]1C(=O)N2CCC[C@@H]2[C@]2(O)O[C@@](NC(=O)[C@@H]3C=C4c5cccc6[nH]cc(c56)C[C@@H]4N(C)C3)(C(C)C)C(=O)N12` the cytotoxicity call was “inactive”.
In the case of `CC(=O)OC1CC2(C)C(c3ccoc3)CC3OC32C2(C)C(=O)C(O)=C3C(C)(C)C(=O)C=CC3(C)C12` (stereo unspecified), the cytotoxicity call is reported as “active”.
`C=C(C)C1Cc2c(ccc3c2OC2COc4cc(OC)c(OC)cc4C2C3=O)O1` (stereo unspecified) was tested, and the cytotoxicity call was “inactive”.
For `CC[C@H]1/C=C/C=C/C[C@@H](C)[C@H](O)[C@@](C)(O)C(=O)[C@@H](C)[C@H](O)[C@@H](C)C(=O)[C@@H](C)[C@H](O)[C@@H](C)/C=C/C(=O)O[C@@H]2[C@H](C)[C@H](CC1)O[C@]1(CC[C@H](C)[C@H](C[C@@H](C)O)O1)[C@H]2C`, the cytotoxicity call was “active”.
With `COc1cccc(-c2ccc3c(CCN)c[nH]c3c2)c1` the cytotoxicity call was “inactive”.
With `CC(=O)O[C@H]1C[C@@H](OC(C)=O)C(C)(C)[C@@H]2C[C@@H](OC(C)=O)[C@]3(C)[C@H](CC[C@@]4(C)[C@H](c5ccoc5)C[C@H]5O[C@@]534)[C@@]12C` the cytotoxicity call was “inactive”.
In the case of `NCc1cc(=O)[nH]o1`, the cytotoxicity call is reported as “inactive”.
For `O=C(O)[C@H]1[C@H](C(=O)O)[C@H]2CC[C@@H]1O2`, the cytotoxicity call was “inactive”.
For `Cc1ccc(C2(CN)CCCCC2)cc1`, the cytotoxicity call was “inactive”.
With `C[C@]12CC[C@](C)(O1)[C@H](C(=O)O)[C@@H]2C(=O)O` the cytotoxicity call was “inactive”.
For `C#CC1(O)CCC2C3CCC4=CC(=O)CCC4(C)C3CCC21C` (stereo unspecified), the cytotoxicity call was “inactive”.
For `COC(=O)[C@@]1(Cc2ccccc2N=[N+]=[N-])N=C(c2ccc(OCCCO)cc2)O[C@H]1c1ccccc1CN=[N+]=[N-]`, the cytotoxicity call was “inactive”.
`CO[C@H]1[C@@H](O)[C@@H](C)O[C@H](O[C@H]2CC[C@@]3(C)[C@H]4CC[C@@]5(C)[C@@H](C6=CC(=O)OC6)CC[C@]5(O)[C@@H]4CC[C@]3(O)C2)[C@@H]1O` was tested, and the cytotoxicity call was “inactive”.
`CCO[C@H]1[C@H]2CC[C@@H]1NC2` was tested, and the cytotoxicity call was “inactive”.
`c1ccc(CN2CCNCC2)nc1` was tested, and the cytotoxicity call was “inactive”.
`C=C(C)[C@@H]1CCC(C)=C[C@H]1c1c(O)cc(CCCCC)cc1O` was tested, and the cytotoxicity call was “active”.
For `CN(C)C(=O)C(CCN1CCC(O)(c2ccc(Cl)cc2)CC1)(c1ccccc1)c1ccccc1.Cl`, the cytotoxicity call was “inactive”.
For `CN1CCOCC12CCN(c1ncccn1)CC2`, the cytotoxicity call was “inactive”.
For `C=C(C)[C@@H]1[C@H]2OC(=O)[C@H]1[C@]1(O)C[C@H]3O[C@]34C(=O)O[C@H]2[C@]14C`, the cytotoxicity call was “inactive”.
In the case of `COc1cccc2c1C(=O)c1c(O)c3c(c(O)c1C2=O)C[C@@](O)(C(=O)CO)C[C@@H]3O[C@H]1C[C@H](N2CCO[C@H](OC)C2)[C@H](O)[C@H](C)O1`, the cytotoxicity call is reported as “active”.
In the case of `CC1=C[C@H]2O[C@@H]3[C@H](O)[C@@H](O[C@H]4O[C@H](CO)[C@@H](O)[C@H](O)[C@H]4O)[C@](C)([C@@]2(CO)CC1)[C@]31CO1`, the cytotoxicity call is reported as “active”.
`CC(=O)NN1Cc2ccccc2C1=N` was tested, and the cytotoxicity call was “inactive”.
With `Cl.OC1CCCCC1N1CCC(c2ccccc2)CC1` (stereo unspecified) the cytotoxicity call was “inactive”.
For `CCN1C(=O)/C(=C/c2ccc[nH]2)C(=O)NC1=S`, the cytotoxicity call was “inactive”.
In the case of `CC(=O)O[C@@]12CO[C@@H]1C[C@H](O)[C@@]1(C)C(=O)[C@H](O)C3=C(C)[C@@H](OC(=O)[C@H](O)[C@@H](NC(=O)c4ccccc4)c4ccccc4)C[C@](O)([C@@H](OC(=O)c4ccccc4)[C@H]21)C3(C)C`, the cytotoxicity call is reported as “inactive”.
For `Cl.Cn1c(CCCC(=O)O)nc2cc(N(CCCl)CCCl)ccc21`, the cytotoxicity call was “inactive”.
For `[N-]=[N+]=NCc1ccccc1C[C@]1(C(=O)NCc2ccccc2)N=C(c2ccc(OCCCO)cc2)O[C@H]1c1ccccc1N=[N+]=[N-]`, the cytotoxicity call was “inactive”.
In the case of `COc1c2c(cc3c1OCO3)CC[N+](C)=C2.[Cl-]`, the cytotoxicity call is reported as “inactive”.
With `CCC(COC(=O)c1cc(OC)c(OC)c(OC)c1)(c1ccccc1)N(C)C.O=C(O)C=CC(=O)O` (stereo unspecified) the cytotoxicity call was “inactive”.
With `C=CCC1(O)CCC2C3CCC4=CCCCC4C3CCC21C` (stereo unspecified) the cytotoxicity call was “active”.
With `CC(C)N(C)C[C@H]1CO[C@]2(CNCCOC2)C1` the cytotoxicity call was “inactive”.
For `CCCCOC(=O)c1ccccc1C(=O)OCCCC`, the cytotoxicity call was “inactive”.
For `COCC(=O)N1[C@@H]2c3ccc(C4=CCCC4)c(=O)n3C[C@H]1[C@H](CO)[C@H]2C(=O)OC`, the cytotoxicity call was “inactive”.
For `CO[C@H]1[C@@H](O)[C@@H](O[C@H]2CC[C@]3(C=O)[C@@H]4[C@@H](CC[C@]3(O)C2)[C@@]2(O)CC[C@H](C3=CC(=O)OC3)[C@@]2(C)C[C@H]4OC(C)=O)O[C@@H](C)[C@@H]1OC(C)=O`, the cytotoxicity call was “inactive”.
With `CCC1(O)C(=O)OCc2c1cc1n(c2=O)Cc2cc3ccccc3nc2-1` (stereo unspecified) the cytotoxicity call was “inactive”.
`Cl.Oc1noc2c1CCNC2` was tested, and the cytotoxicity call was “inactive”.
For `O=C(O)CC[C@@H](CP(=O)(O)O)C(=O)O`, the cytotoxicity call was “inactive”.
For `CC(=O)OC1CC(OC2C(O)CC(OC3C(O)CC(OC4CCC5(C)C(CCC6C5CC(O)C5(C)C(C7=CC(=O)OC7)CCC65O)C4)OC3C)OC2C)OC(C)C1OC1OC(CO)C(O)C(O)C1O` (stereo unspecified), the cytotoxicity call was “active”.
`CO[C@@H]1C[C@@H](C[C@H]2CC[C@H](C)[C@H]([C@@H](C)C(=O)O)O2)O[C@]2(O[C@](C)([C@H]3CC[C@@](C)([C@H]4O[C@@H]([C@H]5O[C@@](O)(CO)[C@H](C)C[C@@H]5C)C[C@@H]4C)O3)C[C@H]2C)[C@@H]1C` was tested, and the cytotoxicity call was “active”.
With `COc1ccc(OC(=O)N(C)C[C@@H]2OCc3ccccc3-c3c(n(C)c4ccccc34)C(=O)N([C@H](C)CO)C[C@H]2C)cc1` the cytotoxicity call was “active”.
With `CC(=O)CC1CCCCN1.Cl` (stereo unspecified) the cytotoxicity call was “inactive”.
With `O=C(O)Cc1cccnc1C(=O)O` the cytotoxicity call was “inactive”.
`O=C(CCCN1CCC2(CC1)C(=O)N(Cc1cccc(F)c1)CN2c1ccccc1)c1ccc(F)cc1` was tested, and the cytotoxicity call was “inactive”.
`CNCc1cccnc1` was tested, and the cytotoxicity call was “inactive”.
For `O=C(O)C=CCO`, the cytotoxicity call was “inactive”.
For `CC[C@@H](C(=O)[C@@H](C)[C@@H](O)[C@H](C)[C@@H]1O[C@@H]([C@@H](CC)C(=O)O)CC[C@@H]1C)[C@H]1O[C@]2(C=C[C@@H](O)[C@]3(CC[C@@](C)([C@H]4CC[C@](O)(CC)[C@H](C)O4)O3)O2)[C@H](C)C[C@@H]1C`, the cytotoxicity call was “active”.
In the case of `CC(=O)O.Cc1cc2c(C(C)C)c(O)c(O)c(C=O)c2c(O)c1-c1c(C)cc2c(C(C)C)c(O)c(O)c(C=O)c2c1O`, the cytotoxicity call is reported as “inactive”.
`O=C1N[C@@H]2C(=C[C@H](O)[C@@H](O)[C@H]2O)c2cc3c(c(O)c21)OCO3` was tested, and the cytotoxicity call was “active”.
In the case of `CC(=O)OC1CCC2(C)C(CCC3C2CCC2(C)C(C4=CC(=O)OC4)C(OC(C)=O)CC32O)C1` (stereo unspecified), the cytotoxicity call is reported as “active”.
`Cc1ccc(OC(=O)N(C)C[C@@H]2OCc3ccccc3-c3c(n(C)c4ccccc34)C(=O)N([C@@H](C)CO)C[C@H]2C)cc1` was tested, and the cytotoxicity call was “inactive”.
With `O=c1[nH]c(=O)n(Cl)c(=O)n1Cl` the cytotoxicity call was “inactive”.
`O=C(Cc1ccccc1)c1ccccc1` was tested, and the cytotoxicity call was “inactive”.
`NCCO.NCCO.O[AsH]O[AsH]O` (stereo unspecified) was tested, and the cytotoxicity call was “inactive”.
With `CC(C)CC(CN)CC(=O)O` (stereo unspecified) the cytotoxicity call was “inactive”.
`CC(C)c1ccc2[nH]c(=O)c(CCN)cc2c1` was tested, and the cytotoxicity call was “inactive”.
For `CNC(=O)[C@H]1Cn2ccnc2C2(CCNCC2)O1`, the cytotoxicity call was “inactive”.
